# How the values were obtained:
# Experiment in all cases: DAPPL (digital affinity profiling via proximity ligation, sequencing); 10 mM Tris-HCl pH 7.5, 50 mM NaCl, 1 mM DTT, 4% glycerol, room temperature, 30 min; GST-TFs on glutathione beads, 16-mer random dsDNA library, 0.1% formaldehyde crosslink after washing; high values mean tight binding
# ELK1 = molecular target: T1, ELK1 (Homo sapiens, UniProt P19419 1-428); details: protein: recombinant; tags: N-terminal GST; dsDNA, one strand shown
# T1 sequence: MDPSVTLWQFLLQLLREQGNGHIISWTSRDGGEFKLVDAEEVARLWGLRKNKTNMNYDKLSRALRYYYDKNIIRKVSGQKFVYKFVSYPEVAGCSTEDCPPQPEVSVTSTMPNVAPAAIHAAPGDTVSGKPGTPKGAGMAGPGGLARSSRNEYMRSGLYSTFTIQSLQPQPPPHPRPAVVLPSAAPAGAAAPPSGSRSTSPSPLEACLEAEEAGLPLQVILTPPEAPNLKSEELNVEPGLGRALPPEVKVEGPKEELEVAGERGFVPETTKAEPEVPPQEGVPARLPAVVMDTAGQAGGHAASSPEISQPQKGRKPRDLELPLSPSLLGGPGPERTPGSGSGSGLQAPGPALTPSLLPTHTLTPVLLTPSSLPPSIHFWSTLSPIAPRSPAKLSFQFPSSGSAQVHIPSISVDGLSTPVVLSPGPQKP
# How it was run: (§1)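 Binding signal is each hexamer's read frequency for a factor divided by its frequency in the tag-only sample. The factors were GST-fused human transcription factors from yeast, captured on glutathione beads, DNA-barcoded and pooled with that sample. Pools were incubated with 200 nmole of a random double-stranded 16-mer DNA library in Tris/NaCl/DTT/glycerol buffer at room temperature for 30 min, then washed, crosslinked with 0.1% formaldehyde, proximity-ligated with BsaI/T4 ligase (1 h, 37 °C), PCR-amplified and sequenced on an Illumina NextSeq500.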
# GABPA = molecular target: T2, GABPA (Homo sapiens, UniProt Q06546 1-454); details: protein: recombinant; tags: N-terminal GST; dsDNA, one strand shown
# T2 sequence: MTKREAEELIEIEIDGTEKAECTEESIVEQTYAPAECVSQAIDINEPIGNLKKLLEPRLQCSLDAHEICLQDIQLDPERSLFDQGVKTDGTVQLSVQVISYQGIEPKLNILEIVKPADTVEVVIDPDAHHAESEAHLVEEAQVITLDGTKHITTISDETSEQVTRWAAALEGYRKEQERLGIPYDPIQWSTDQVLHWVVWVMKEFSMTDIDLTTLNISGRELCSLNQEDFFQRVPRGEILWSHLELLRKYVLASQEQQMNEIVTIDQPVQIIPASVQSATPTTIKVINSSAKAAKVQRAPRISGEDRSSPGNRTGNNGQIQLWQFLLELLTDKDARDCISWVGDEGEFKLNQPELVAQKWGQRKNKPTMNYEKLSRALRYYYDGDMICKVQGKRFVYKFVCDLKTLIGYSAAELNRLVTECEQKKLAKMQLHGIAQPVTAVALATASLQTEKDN
# How it was run: as §1
# ELK3 = molecular target: T3, ELK3 (Homo sapiens, UniProt P41970 1-407); details: protein: recombinant; tags: N-terminal GST; dsDNA, one strand shown
# T3 sequence: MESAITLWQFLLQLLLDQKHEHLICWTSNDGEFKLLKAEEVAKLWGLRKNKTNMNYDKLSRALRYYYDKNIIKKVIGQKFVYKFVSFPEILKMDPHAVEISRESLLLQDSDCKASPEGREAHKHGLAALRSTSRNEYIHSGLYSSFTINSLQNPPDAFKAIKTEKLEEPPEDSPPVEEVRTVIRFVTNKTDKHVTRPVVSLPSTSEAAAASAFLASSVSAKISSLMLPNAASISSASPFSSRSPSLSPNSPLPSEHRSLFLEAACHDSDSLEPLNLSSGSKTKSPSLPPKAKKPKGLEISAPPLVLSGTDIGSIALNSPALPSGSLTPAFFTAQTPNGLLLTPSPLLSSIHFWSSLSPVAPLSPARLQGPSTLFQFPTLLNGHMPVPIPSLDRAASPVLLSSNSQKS
# How it was run: as §1
# FEV = molecular target: T4, FEV (Homo sapiens, UniProt Q99581 1-238); details: protein: recombinant; tags: N-terminal GST; dsDNA, one strand shown
# T4 sequence: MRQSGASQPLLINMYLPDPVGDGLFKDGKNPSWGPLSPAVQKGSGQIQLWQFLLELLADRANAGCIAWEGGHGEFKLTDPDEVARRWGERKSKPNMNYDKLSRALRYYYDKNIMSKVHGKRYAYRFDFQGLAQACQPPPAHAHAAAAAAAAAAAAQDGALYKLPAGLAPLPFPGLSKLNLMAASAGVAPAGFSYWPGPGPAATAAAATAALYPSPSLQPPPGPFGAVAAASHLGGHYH
# How it was run: as §1
# HSF1 = HSF1 (Homo sapiens, UniProt Q00613 1-529); details: protein: recombinant; tags: N-terminal GST; chain copies: 3; dsDNA, one strand shown
# HSF1, sequence (Q00613 whole entry): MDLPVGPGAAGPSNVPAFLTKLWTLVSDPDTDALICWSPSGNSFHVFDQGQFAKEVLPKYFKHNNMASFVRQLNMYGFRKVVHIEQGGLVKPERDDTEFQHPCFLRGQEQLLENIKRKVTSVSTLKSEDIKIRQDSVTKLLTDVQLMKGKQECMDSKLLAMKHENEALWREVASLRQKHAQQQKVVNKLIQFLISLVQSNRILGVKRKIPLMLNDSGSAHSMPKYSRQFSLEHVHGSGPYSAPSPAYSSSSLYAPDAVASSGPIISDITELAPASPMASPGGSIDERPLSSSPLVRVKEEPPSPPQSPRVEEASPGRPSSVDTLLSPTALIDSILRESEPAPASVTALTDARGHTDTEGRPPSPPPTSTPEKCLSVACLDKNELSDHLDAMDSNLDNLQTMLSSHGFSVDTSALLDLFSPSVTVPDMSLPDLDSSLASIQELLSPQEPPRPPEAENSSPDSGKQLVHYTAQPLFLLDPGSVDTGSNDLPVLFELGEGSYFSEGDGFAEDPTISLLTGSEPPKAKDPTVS
# How it was run: as §1
# ELK4 = molecular target: T5, ELK4 (Homo sapiens, UniProt P28324-2 1-405); details: protein: recombinant; tags: N-terminal GST; dsDNA, one strand shown
# T5 sequence: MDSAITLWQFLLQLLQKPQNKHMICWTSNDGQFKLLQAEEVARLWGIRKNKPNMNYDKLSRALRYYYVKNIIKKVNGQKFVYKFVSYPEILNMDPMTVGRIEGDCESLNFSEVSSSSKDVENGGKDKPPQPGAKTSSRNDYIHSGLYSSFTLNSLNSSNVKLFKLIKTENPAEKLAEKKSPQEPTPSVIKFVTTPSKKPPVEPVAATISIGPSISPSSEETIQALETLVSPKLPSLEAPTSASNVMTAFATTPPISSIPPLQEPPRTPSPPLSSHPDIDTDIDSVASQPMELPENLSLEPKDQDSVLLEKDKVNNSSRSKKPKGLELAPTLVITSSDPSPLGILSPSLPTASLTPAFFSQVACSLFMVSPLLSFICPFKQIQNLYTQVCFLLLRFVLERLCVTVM
# How it was run: as §1
# ETV2 = molecular target: T6, ETV2 (Homo sapiens, UniProt O00321 1-342); details: protein: recombinant; tags: N-terminal GST; dsDNA, one strand shown
# T6 sequence: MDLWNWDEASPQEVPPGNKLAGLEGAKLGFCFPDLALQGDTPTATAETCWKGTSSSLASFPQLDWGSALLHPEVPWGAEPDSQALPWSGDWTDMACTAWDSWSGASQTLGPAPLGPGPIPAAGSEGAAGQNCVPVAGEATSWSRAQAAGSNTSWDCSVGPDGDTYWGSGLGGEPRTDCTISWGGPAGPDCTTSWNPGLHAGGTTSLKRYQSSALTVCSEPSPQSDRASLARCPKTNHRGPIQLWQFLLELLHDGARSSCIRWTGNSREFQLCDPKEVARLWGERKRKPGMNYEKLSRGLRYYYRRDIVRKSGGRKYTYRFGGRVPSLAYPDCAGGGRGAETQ
# How it was run: as §1
# ELF3 = molecular target: T7, ELF3 (Homo sapiens, UniProt P78545 1-371); details: protein: recombinant; tags: N-terminal GST; dsDNA, one strand shown
# T7 sequence: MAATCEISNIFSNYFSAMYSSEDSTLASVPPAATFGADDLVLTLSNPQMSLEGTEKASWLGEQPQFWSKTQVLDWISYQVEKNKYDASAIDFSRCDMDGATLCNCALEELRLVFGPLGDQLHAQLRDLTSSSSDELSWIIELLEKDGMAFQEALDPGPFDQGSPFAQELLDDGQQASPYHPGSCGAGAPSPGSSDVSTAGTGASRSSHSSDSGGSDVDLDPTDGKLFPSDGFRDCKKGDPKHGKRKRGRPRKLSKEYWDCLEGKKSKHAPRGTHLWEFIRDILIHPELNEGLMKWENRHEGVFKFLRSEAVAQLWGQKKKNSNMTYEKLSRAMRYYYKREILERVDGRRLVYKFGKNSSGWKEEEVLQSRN
# How it was run: as §1
# CRX = CRX (Homo sapiens, UniProt O43186 1-299); details: protein: recombinant; tags: N-terminal GST; dsDNA, one strand shown
# CRX, sequence (O43186 whole entry): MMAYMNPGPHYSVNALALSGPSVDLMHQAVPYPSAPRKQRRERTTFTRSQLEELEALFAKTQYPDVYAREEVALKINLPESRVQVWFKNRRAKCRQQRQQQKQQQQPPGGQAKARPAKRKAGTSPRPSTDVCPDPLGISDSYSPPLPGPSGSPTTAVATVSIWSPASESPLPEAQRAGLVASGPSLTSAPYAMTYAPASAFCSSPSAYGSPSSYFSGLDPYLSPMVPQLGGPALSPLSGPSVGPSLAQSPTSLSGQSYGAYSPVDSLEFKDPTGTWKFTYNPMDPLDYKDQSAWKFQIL
# How it was run: as §1
# ETV1 = ETV1 (Homo sapiens, UniProt P50549 1-477); details: protein: recombinant; tags: N-terminal GST; dsDNA, one strand shown
# ETV1, sequence (P50549 whole entry): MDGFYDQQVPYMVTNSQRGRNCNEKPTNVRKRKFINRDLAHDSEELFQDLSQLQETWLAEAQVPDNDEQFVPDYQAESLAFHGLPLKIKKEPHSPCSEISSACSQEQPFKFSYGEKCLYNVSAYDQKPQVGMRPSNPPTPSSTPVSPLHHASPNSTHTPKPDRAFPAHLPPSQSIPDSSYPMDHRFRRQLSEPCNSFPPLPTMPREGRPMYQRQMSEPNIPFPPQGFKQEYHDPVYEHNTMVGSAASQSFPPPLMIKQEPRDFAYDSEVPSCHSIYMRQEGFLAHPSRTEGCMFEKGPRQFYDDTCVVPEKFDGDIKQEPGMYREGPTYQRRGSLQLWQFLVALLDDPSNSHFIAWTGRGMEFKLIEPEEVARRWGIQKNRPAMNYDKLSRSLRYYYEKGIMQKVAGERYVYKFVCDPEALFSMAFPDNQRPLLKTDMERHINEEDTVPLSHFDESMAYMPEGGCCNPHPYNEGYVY
# How it was run: as §1
# ETV3L = molecular target: T8, ETV3L (Homo sapiens, UniProt Q6ZN32 1-361); details: protein: recombinant; tags: N-terminal GST; dsDNA, one strand shown
# T8 sequence: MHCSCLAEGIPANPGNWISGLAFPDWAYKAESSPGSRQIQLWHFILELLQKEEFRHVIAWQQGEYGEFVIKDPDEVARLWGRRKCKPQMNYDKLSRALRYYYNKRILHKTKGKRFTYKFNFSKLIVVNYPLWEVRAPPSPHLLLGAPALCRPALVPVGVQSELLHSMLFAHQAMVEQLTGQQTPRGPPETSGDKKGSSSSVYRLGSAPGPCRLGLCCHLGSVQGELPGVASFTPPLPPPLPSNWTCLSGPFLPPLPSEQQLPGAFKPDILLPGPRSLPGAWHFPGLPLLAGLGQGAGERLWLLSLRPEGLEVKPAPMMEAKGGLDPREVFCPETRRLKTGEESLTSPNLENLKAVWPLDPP
# How it was run: as §1
# SPDEF = molecular target: T9, SPDEF (Homo sapiens, UniProt O95238 1-335); details: protein: recombinant; tags: N-terminal GST; dsDNA, one strand shown
# T9 sequence: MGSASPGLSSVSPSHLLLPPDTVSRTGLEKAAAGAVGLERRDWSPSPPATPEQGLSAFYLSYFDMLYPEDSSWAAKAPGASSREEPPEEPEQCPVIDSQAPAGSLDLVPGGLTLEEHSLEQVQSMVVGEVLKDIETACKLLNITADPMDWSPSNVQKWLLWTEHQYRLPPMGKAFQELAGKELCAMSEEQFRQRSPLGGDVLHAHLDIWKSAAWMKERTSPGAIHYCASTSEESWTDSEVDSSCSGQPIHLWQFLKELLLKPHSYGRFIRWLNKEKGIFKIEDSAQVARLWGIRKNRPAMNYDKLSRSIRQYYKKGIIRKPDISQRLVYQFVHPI
# How it was run: as §1
# ETV7 = molecular target: T10, ETV7 (Homo sapiens, UniProt Q9Y603 1-341); details: protein: recombinant; tags: N-terminal GST; dsDNA, one strand shown
# T10 sequence: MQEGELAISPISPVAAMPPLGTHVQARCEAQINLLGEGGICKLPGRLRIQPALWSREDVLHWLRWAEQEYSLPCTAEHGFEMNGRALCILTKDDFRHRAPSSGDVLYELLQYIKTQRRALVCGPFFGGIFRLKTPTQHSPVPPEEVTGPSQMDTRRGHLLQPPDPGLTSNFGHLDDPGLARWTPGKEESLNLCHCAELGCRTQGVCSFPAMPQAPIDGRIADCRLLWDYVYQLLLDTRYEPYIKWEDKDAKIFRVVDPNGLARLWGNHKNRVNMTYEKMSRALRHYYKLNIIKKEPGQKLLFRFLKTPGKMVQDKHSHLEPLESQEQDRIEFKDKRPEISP
# How it was run: as §1
sequence,measurement,setting,value
TAGACA,binding signal,ELK1,"1.07 fold enrichment (6-mer frequency, TF over GST control)"
same,binding signal,GABPA,"1.01 fold enrichment (6-mer frequency, TF over GST control)"
same,binding signal,ELK3,"1.02 fold enrichment (6-mer frequency, TF over GST control)"
same,binding signal,FEV,"1.02 fold enrichment (6-mer frequency, TF over GST control)"
same,binding signal,HSF1,"1.11 fold enrichment (6-mer frequency, TF over GST control)"
same,binding signal,ELK4,"1.11 fold enrichment (6-mer frequency, TF over GST control)"
same,binding signal,ETV2,"1.01 fold enrichment (6-mer frequency, TF over GST control)"
same,binding signal,ELF3,"1.01 fold enrichment (6-mer frequency, TF over GST control)"
same,binding signal,CRX,"1.03 fold enrichment (6-mer frequency, TF over GST control)"
same,binding signal,ETV1,"1.01 fold enrichment (6-mer frequency, TF over GST control)"
same,binding signal,ETV3L,"1.01 fold enrichment (6-mer frequency, TF over GST control)"
same,binding signal,SPDEF,"1.03 fold enrichment (6-mer frequency, TF over GST control)"
same,binding signal,ETV7,"1.07 fold enrichment (6-mer frequency, TF over GST control)"

# From article PMC7862700, “An all-to-all approach to the identification of sequence-specific readers for epigenetic DNA modifications on cytosine”
